Records with an inconclusive call do not appear. Entries that show only a call come without a potency. Activity calls are given as the source filed them. Calls come from the whole dose curve; as a rule, active = well fitted inhibition curve with a large enough effect in the repeat runs; inconclusive = weak or mixed curves; inactive = no such curve, though single readings can be large or run the other way.
Potency is the fitted concentration of half-maximal effect.

The target in the assay is Cytochrome P450 1A2 (Homo sapiens) (UniProt P05177). The assay is described as follows: Cytochrome P450 Family 1 Subfamily A Member 2 (CYP1A2) small molecule antagonists: luciferase reporter qHTS assay (AID 1671199). Note: nearly all actives have a fitted effect of over 50% in size. Particulars: P450-Glo CYP1A2 enzyme, luciferin luminescence, 1 h; series mostly up to 53 µM. The source says: National Center for Advancing Translational Sciences [NCATS]
Sequence of Cytochrome P450 1A2 (Homo sapiens) (P05177 whole entry, looked up): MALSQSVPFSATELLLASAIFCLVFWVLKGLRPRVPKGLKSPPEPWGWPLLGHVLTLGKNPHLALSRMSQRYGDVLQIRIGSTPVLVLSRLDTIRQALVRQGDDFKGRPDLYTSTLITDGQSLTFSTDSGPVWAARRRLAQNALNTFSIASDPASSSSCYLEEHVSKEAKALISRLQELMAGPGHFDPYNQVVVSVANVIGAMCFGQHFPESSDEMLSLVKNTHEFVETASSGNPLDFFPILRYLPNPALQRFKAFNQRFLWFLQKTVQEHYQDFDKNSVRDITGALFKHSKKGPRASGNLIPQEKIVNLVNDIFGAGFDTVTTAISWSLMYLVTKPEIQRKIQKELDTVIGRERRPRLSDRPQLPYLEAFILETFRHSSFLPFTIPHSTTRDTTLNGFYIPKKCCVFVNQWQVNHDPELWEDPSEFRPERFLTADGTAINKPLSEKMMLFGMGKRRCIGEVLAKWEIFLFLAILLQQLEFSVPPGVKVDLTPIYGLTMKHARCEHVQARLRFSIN
U.S. Environmental Protection Agency [EPA]
National Institutes of Environmental Health Sciences [NIEHS]
National Toxicology Program [NTP]
U.S. Food and Drug Administration [FDA]
Cytochrome P450 (CYP) enzymes are membrane-bound hemeproteins that play a key role in metabolism of drugs and xenobiotics. Evaluation of the effect of chemicals on CYP isozymes is useful to minimize the adverse drug reactions and toxicities in drug development process. Tox21 chemicals were tested for their effect on CYP enzyme activities by using P450-Glo (TM) screening systems (Promega Corporation, Madison, WI). These systems provide a luminescent method containing proluciferin substrates and are converted to luciferin products by CYP isozymes. The luciferin products formed are detected with a luciferin detection reagent, and the amount of light produced is proportional to CYP activity. P450-Glo (TM) CYP1A2 screening system (Catalog. No. V9770) was used to detect the compounds that interfere in CYP1A2 activity. The positive control compound used for CYP1A2 assay is furafylline (Sigma-Aldrich, St. Louis, MO).
Tox21 Assay Protocol Summary:
Two ul of enzyme-substrate mix was dispensed into medium binding white/solid 1536-well plates (Greiner Bio-One North America Inc., Monroe, NC) using a BioRaptr Flying Reagent Dispenser (FRD, Beckman Coulter, Brea, CA). Compounds dissolved in DMSO and positive control (furafyllline) were transferred to the assay plates at 23 nl using a Pintool station (Wako, San Diego, CA). The assay plates were incubated at room temperature for 10 min. Then 2 ul of NADPH regeneration solution was added to each well of the assay plates using an FRD and incubated at room temperature for 1 h. The reaction was stopped by adding 4 ul of detection reagent using an FRD and after 20 min incubation at room temperature the luminescence signal was measured using a ViewLux plate reader (Perkin Elmer, Shelton, CT). Data were expressed as relative luminescence units.
Background: In a reporter assay the amount or activity of a reporter protein is the signal.
For the compound `CNC(=O)[C@H]1O[C@@H](n2cnc3c(NCc4cc(Cl)ccc4OCc4cc(C)no4)ncnc32)[C@H](O)[C@@H]1N`, the Potency entry was “inactive”.
As for `Nc1ccc(S(=O)(=O)Nc2ccc(Cl)nn2)cc1`, the entry is “inactive”.
On to `CC(=O)CCCCn1c(=O)c2c(ncn2C)n(C)c1=O`, for which the Potency entry was “inactive”.
For the compound `CCC(C)(CCC(C)C)C(=O)O` (stereo not given), the Potency result is “inactive”.
As for `CCCCN`, the Potency result was “inactive”.
The same measure for `COP(=O)(OC)OC(c1ccc(Cl)cc1)P(=O)(OC)OC` (stereo not given): “inactive”.
The same measure for `CC1(C)S[C@@H]2[C@H](N=CN3CCCCCC3)C(=O)N2[C@H]1C(=O)O`: “inactive”; for `CN(CCOc1ccc(NS(C)(=O)=O)cc1)CCc1ccc(NS(C)(=O)=O)cc1`: “inactive”.
As for `O=C(O)Cc1cn(-c2ccccc2)nc1-c1ccc(Cl)cc1`, the Potency result is “inactive”.
For the compound `O=C(OCC(COC(=O)c1cccnc1)(COC(=O)c1cccnc1)COC(=O)c1cccnc1)c1cccnc1`, the Potency entry was “inactive”.
As for `NC(CO)C(=O)NNCc1ccc(O)c(O)c1O` (stereo not given), the entry is “inactive”; as for `CCCCCCCCCC(C)=O`, “inactive”.
As for `O=C1CC(c2ccc(Cl)cc2)CC(=O)N1`, the figure is 27.5 µM (active); as for `COc1ccc2c(c1)C(=O)N(CCc1ccc(S(=O)(=O)NC(=O)NC3CCCCC3)cc1)C(=O)C2(C)C`, “inactive”.
For the compound `COc1ccc2c(c1OC)C(=O)O[C@@H]2[C@H]1c2c(cc3c(c2OC)OCO3)CCN1C`, the Potency result was “inactive”.
The same measure for `Oc1cn2c(n1)Nc1ccc(Cl)c(Cl)c1C2`: 2.81 µM (active); for `CC[C@H](C)C(=O)O[C@H]1C[C@H](O)C=C2C=C[C@H](C)[C@H](CC[C@@H](O)C[C@@H](O)CC(=O)O)[C@H]21`: “inactive”; for `O=C(NCCN1CCOCC1)c1ccc(Cl)cc1`: “inactive”.
As for `CC(=O)OC(C)OC(=O)C(C)c1ccc(-c2ccccc2)c(F)c1` (stereo not given), the figure is 8.71 µM (active); as for `C=C(C)C(=O)OCCN(CC)CC`, 35.5 µM (active).
The same measure for `COc1ccc(C2CNC(=O)C2)cc1OC1CCCC1` (stereo not given): 13.8 µM (active).
Take `CCC(CC)CO`: the Potency result was “inactive”.
For the compound `Cc1ccc(C=O)cc1C`, the Potency is 35.6 µM (active).
On to `COc1ccc2nc(SCc3ncc(C)c(OC)c3C)[nH]c2c1`, for which the Potency was 15.5 µM (active).
The same measure for `COc1ccc(Br)c(C)c1`: 32 µM (active); for `CC(=O)Nc1ccc(S(=O)(=O)Cl)cc1`: “inactive”; for `Cc1cc(C(C)(C)C)c(O)c(C)c1CC1=NCCN1`: “inactive”.
As for `CCCC/C=C\CCCCCCCCCC=O`, the entry is “inactive”; as for `CC(S)C(=O)NCC(=O)O` (stereo not given), “inactive”.
The same measure for `CCOc1cc(NC(C)=O)ccc1C(=O)OC`: 5.49 µM (active); for `OCCC(F)(F)C(F)(F)C(F)(F)C(F)(F)C(F)(F)C(F)(F)C(F)(F)C(F)(F)F`: “inactive”; for `CC1(CO)CN(c2ccccc2)NC1=O` (stereo not given): 35.6 µM (active).
Turning to `O=C(O)Cc1ccc(Cl)cc1Cl`, the Potency entry was “inactive”.
Consider `CC(C)CC(C)CC(C)CC(C)COC(=O)c1ccccc1C(=O)OCC(C)CC(C)CC(C)CC(C)C` (stereo not given), for which the Potency is 65.9 µM (active).
Turning to `O=C(Nc1ccc(Cl)c(Cl)c1)C1CC1`, the Potency was 0.456 µM (active).
The same measure for `CC(=O)Nc1ccc(S(=O)(=O)Nc2ccc([N+](=O)[O-])cc2)cc1`: “inactive”.
As to `C=C(C)C(=O)OCCOP(=O)(O)OCCOC(=O)C(=C)C`, the Potency entry is “inactive”.
As for `C=CC(OCC)OCC`, the entry is “inactive”; as for `CCNC(=O)C1CC(C)CCC1C(C)C` (stereo not given), “inactive”.
As for `CC(C)(C)NC(N)=O`, the Potency was 17.8 µM (active).

For the origin of these results see PubChem BioAssay (Tox21).
